Measured values reported in PubChem BioAssay (NCI).
About 83,000 compounds went through this panel and 20% of them were active in at least one assay; those are over-represented in the sample as a whole.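 Negative percent growth values reflect cell death: -40 means 40% of the cells present at the start died, and -100 means all died.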 Active and inactive are the calls of the source. Rule for the calls: active = growth percent below 10; inactive = the rest.

tested on: NCI/ADR-RES ovarian; experiment: NCI-60 one-dose screen, 48 h (100 = growth as untreated, 0 = no growth, -100 = all killed); settings: 10 µM unless noted

Q: With `O=C(NNc1nc2cc(C(F)(F)F)ccc2n2cccc12)c1cnccn1` as the compound, how does the growth read?
A: -12% (active)

Q: For `Cc1cccc(NC(=O)[C@]23CCC(C)(C)CC2C2=CCC4[C@@]5(C)C[C@@H](O)[C@H](O)[C@@](C)(CO)C5CC[C@@]4(C)[C@]2(C)CC3)c1` (stereo partly drawn), which growth is on record?
A: 7.61% (active)

Q: Which growth does the source give for `CCCCSc1nc(NCCc2c[nH]c3ccccc23)c(C#N)c(-c2ccc(F)cc2)n1` here?
A: 58.2% (inactive)

Q: For `COc1ccc(-c2ccnc(SCc3cc4cc(Cl)ccc4[nH]c3=O)n2)cc1`, which growth is on record?
A: 44.8% (inactive)

Q: How did the growth turn out when `O=c1[nH]c2ccccc2cc1CSc1nccc(-c2ccc3ccccc3c2)n1` was run?
A: 41.7% (inactive)

Q: `CCCCCCCCc1ccc(S(=O)(=O)Nc2ccc(CC)cc2C(=O)O)cc1` was tested. Which growth did it give?
A: 96% (inactive)

Q: `COc1cc(OC)c2c3nc4cc(C)c(C)cc4nc3n(CCN(C)C)c2c1` was tested. Which growth did it give?
A: 3.26% (active)

Q: For `N#Cc1c(-c2cccc(O)c2O)cc(-c2ccc3ccccc3c2)[nH]c1=O`, which growth is on record?
A: 90.6% (inactive)

Q: For `O=c1[nH]n(C(=S)N/N=C/c2ccccc2Cl)c(=O)c2ccccc12`, which growth is on record?
A: -9.23% (active)

Q: For `COc1ccc(C(=O)/C=C/c2cccc(Cl)c2Cl)cc1S(N)(=O)=O`, which growth is on record?
A: 13.3% (inactive)

Q: With `COc1ccc(C(=O)/C=C/c2cccnc2)cc1S(N)(=O)=O` as the compound, how does the growth read?
A: 69.1% (inactive)

Q: With `Cc1cc2nc3c4ccccc4n(CC4=NCCN4)c3nc2cc1C` as the compound, how does the growth read?
A: 18.6% (inactive)

Q: For `CCCCCCCCc1ccc(C(=O)Nc2cccc(P(=O)(O)O)c2)cc1`, which growth is on record?
A: 101% (inactive)

Q: How did the growth turn out when `Cc1cc2nc3c([nH]c2cc1C)c1ccc(=O)cc1n3CCN(C)C` was run?
A: 33.6% (inactive)

Q: Which growth does the source give for `O=C(c1ccc(Cl)cc1)c1ccc(OCCCN2CCN(c3ccncc3)CC2)cc1` here?
A: 50% (inactive)

Q: For `CCCCSc1nc(NCCc2c[nH]c3ccccc23)c(C#N)c(-c2ccccc2)n1`, which growth is on record?
A: 22.9% (inactive)

Q: `O=C1N/C(=N\c2nccs2)S/C1=C\C=C/c1ccccc1` was tested. Which growth did it give?
A: 37.4% (inactive)

Q: Which growth does the source give for `CC(=O)OC[C@@]1(C)C2CC[C@]3(C)C(CC=C4C5CC(C)(C)CC[C@]5(C(=O)Nc5cccc(C)c5)CC[C@]43C)[C@@]2(C)C[C@@H](OC(C)=O)[C@@H]1OC(C)=O` (stereo partly drawn) here?
A: 36.2% (inactive)

Q: With `COc1ccc(C(SCCNCc2cc(N(C)C)ccn2)(c2ccccc2)c2ccccc2)cc1` as the compound, how does the growth read?
A: -46.1% (active)

Q: `O=c1onc(-c2cc3ccccc3nc2Cl)n1-c1cccc2ccccc12` was tested. Which growth did it give?
A: 15.2% (inactive)

Q: With `COc1ccc(C2=NN(c3ccccc3)C(c3ccc(OCc4ccccc4)c(OC)c3)C2)cc1OC` (stereo not drawn) as the compound, how does the growth read?
A: 109% (inactive)

Q: With `Nc1n[nH]c2cccc(C#Cc3cccc(NC(=O)c4cccc(Cl)c4)c3)c12` as the compound, how does the growth read?
A: 25.6% (inactive)

Q: With `O=C(Cn1c2c(sc1=O)[C@H]1[C@@H](O)[C@@H](O)[C@H](O)[C@@H]1CS2)N1CCOCC1` as the compound, how does the growth read?
A: 104% (inactive)

Q: Which growth does the source give for `CC(=O)Nc1cccc(Nc2nc(N[C@H]3CCCc4ccccc43)c3ccccc3n2)c1` here?
A: 100% (inactive)

Q: How did the growth turn out when `N/C(=N\c1nc2ccccc2s1)NC(=O)NCCCCCCO` was run?
A: 24.3% (inactive)

Q: With `COc1ccc2c(c1)C(=N/N=C(\C)c1ccc(OC)c(S(N)(=O)=O)c1)C(=O)N2` as the compound, how does the growth read?
A: 100% (inactive)

Q: How did the growth turn out when `CCCSc1nc(NCCc2c[nH]c3ccccc23)c(C#N)c(-c2ccc(F)cc2)n1` was run?
A: 49.5% (inactive)

Q: With `O=c1[nH]c2ccccc2cc1CSc1cccc(Nc2nccc(-c3ccc4ccccc4c3)n2)c1` as the compound, how does the growth read?
A: 51.4% (inactive)

Q: `CCN(CC)c1ccnc(CNCCSC(c2ccccc2)(c2ccccc2)c2ccc(C)cc2)c1` was tested. Which growth did it give?
A: -84.3% (active)

Q: How did the growth turn out when `CN(C)CCn1c2ccccc2c2nc3cc(C(F)(F)F)ccc3nc21` was run?
A: 30.2% (inactive)

Q: `CC1(C)CC[C@]2(C(=O)Nc3ccc(Br)cc3)CC[C@]3(C)C(=CCC4[C@@]5(C)C[C@@H](O)[C@H](O)[C@@](C)(CO)C5CC[C@]43C)C2C1` (stereo partly drawn) was tested. Which growth did it give?
A: 14.7% (inactive)

Q: With `CCC(C)(C)c1ccc(OCCCCCCN2CCN(c3ccncc3)CC2)cc1` as the compound, how does the growth read?
A: 19% (inactive)

Q: How did the growth turn out when `COc1ccc(C(=O)/C=C/c2ccc(Cl)c(Cl)c2)cc1S(N)(=O)=O` was run?
A: 14.8% (inactive)

Q: Which growth does the source give for `Cc1cc(N=C2NC(=O)CS2)n[nH]1` here?
A: 111% (inactive)

Q: For `Cc1ccc(C(=O)CSc2nc3ccc(F)cc3c(=O)n2-c2ccc(Cl)cc2)cc1`, which growth is on record?
A: 28.3% (inactive)

Q: Which growth does the source give for `COc1ccc(C(=O)/C=C/c2cccc(Br)c2)cc1S(N)(=O)=O` here?
A: -21.5% (active)

Q: `Cc1sc(C(NC(=O)OCCn2c([N+](=O)[O-])cnc2C)C(F)(F)Cl)nc1-c1ccc(OC(F)(F)F)cc1` (stereo not drawn) was tested. Which growth did it give?
A: -78.6% (active)

Q: `COc1ccc(NC(=O)Cn2c3c(sc2=O)[C@H]2[C@@H](O)[C@@H](O)[C@H](O)[C@@H]2CS3)cc1` was tested. Which growth did it give?
A: 107% (inactive)
